Assay results: PubChem BioAssay AID2521 (Sanford-Burnham Center for Chemical Genomics, 2010)
About 1,100 (0.33%) of roughly 330,000 compounds were called active. The entries come from a sample that favours actives as a whole. A number with no mark means an inactive call.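 The calls were made as follows: active = inhibition above about 40% at 20 µM (limit read from the data); inactive = the rest.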

target: Apelin receptor (Homo sapiens) (UniProt P35414); assay: blockade of apelin-induced APJ beta-arrestin recruitment – CHO-K1 cells, beta-arrestin complementation, luminescence, primary screen (AID 2521); conditions: at 20 µM, stronger effect = higher value;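 also: cells challenged with 10 nM apelin-13 agonist together with compound; plate controls were apelin-13 plus DMSO wells for no effect and DMSO wells lacking apelin-13 for full effect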
Sequence (P35414 whole entry, looked up): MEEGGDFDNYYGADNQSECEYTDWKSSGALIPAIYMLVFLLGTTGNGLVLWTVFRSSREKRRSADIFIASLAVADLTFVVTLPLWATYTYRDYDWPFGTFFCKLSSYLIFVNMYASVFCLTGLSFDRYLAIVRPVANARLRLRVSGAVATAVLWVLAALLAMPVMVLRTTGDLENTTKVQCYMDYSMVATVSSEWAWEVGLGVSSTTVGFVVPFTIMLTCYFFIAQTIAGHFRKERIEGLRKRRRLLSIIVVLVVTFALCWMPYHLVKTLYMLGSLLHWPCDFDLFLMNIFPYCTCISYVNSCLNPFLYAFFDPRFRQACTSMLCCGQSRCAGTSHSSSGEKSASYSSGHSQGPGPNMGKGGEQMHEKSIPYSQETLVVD

**Q.** Cc1ccc(C)c2[nH]c(=O)c(CN(Cc3cccnc3)C(=S)NCc3ccco3)cc12 was tested. Which inhibition did it give?
**A.** 5.44%

**Q.** With O=C1Nc2ccc([N+](=O)[O-])cc2C1=Nc1cccc(CO)c1 as the molecule, how does the inhibition read?
**A.** 66% (active)

**Q.** Which inhibition does the source give for COc1ccc(CS(=O)/C(Cl)=C(/Cl)C(=O)Nc2ccc(OC)nc2)cc1 (stereo not drawn) here?
**A.** 67.6% (active)

**Q.** For COc1ccc(S(=O)(=O)n2cnc3ccccc32)c(C)c1, which inhibition is on record?
**A.** 2.56%

**Q.** How did the inhibition turn out when CNC(=O)c1sc(NCc2ccccc2OC)nc1C was run?
**A.** -1.64%

**Q.** With CCNS(=O)(=O)c1ccc(NC(=O)c2cncc(Br)c2)cc1 as the molecule, how does the inhibition read?
**A.** 3.77%

**Q.** With COc1cccc(C(=O)N/N=C(\C)c2cccc(NC(=O)c3ccc(F)cc3)c2)c1OC as the molecule, how does the inhibition read?
**A.** -21.2%

**Q.** How did the inhibition turn out when CC(=O)/C(=N\Nc1ccc(Cl)cc1Cl)Sc1cccc2cccnc12 was run?
**A.** 50.3% (active)

**Q.** How did the inhibition turn out when CC1CCCCN1C(=O)CCS(=O)(=O)Cc1ccccc1 (stereo not drawn) was run?
**A.** 11.3%

**Q.** Which inhibition does the source give for Nc1nc(SCC(=O)NNc2c(Cl)cc(Cl)cc2Cl)n[nH]1 here?
**A.** -14.8%

**Q.** CN(CC(=O)Nc1ccc(F)c(F)c1F)C(=O)C1CC(=O)N(C2CCCC2)C1 (stereo not drawn) was tested. Which inhibition did it give?
**A.** 19.9%

**Q.** Which inhibition does the source give for COc1cc2ccccc2cc1C(=O)Nc1nc(C)c(C(C)=O)s1 here?
**A.** 1.17%

**Q.** O=C(CSc1ncnc2c1nnn2Cc1ccc(F)cc1)NC1CCCC1 was tested. Which inhibition did it give?
**A.** 23.2%

**Q.** For COc1ccc(CCNC(=O)C2CCCN(S(=O)(=O)c3ccc(OC)cc3)C2)cc1 (stereo not drawn), which inhibition is on record?
**A.** 12.2%

**Q.** COc1ccc(N2CCN(C(=O)CCSCc3ccccc3F)CC2)cc1 was tested. Which inhibition did it give?
**A.** -13.7%

**Q.** How did the inhibition turn out when COc1ccc(NC(=O)/C(Cl)=C(/Cl)S(=O)Cc2ccc(C)cc2)cn1 (stereo not drawn) was run?
**A.** 89.8% (active)

**Q.** Which inhibition does the source give for C[C@H](NC(=O)c1nc[nH]c1C(=O)NCC(=O)OC(C)(C)C)C(=O)OCc1ccccc1 here?
**A.** -0.246%

**Q.** For Cc1c(NC(=O)CSc2cccc3cccnc23)c(=O)n(-c2ccccc2)n1C, which inhibition is on record?
**A.** 21.8%

**Q.** For COc1ccc(/C(C)=N\NC(=O)c2ccc(-c3ccccc3)cc2)c(F)c1, which inhibition is on record?
**A.** 8.03%

**Q.** How did the inhibition turn out when CCN(CC(=O)Nc1ccc(OC)cc1)C(=O)CSCc1ccc(C)cc1 was run?
**A.** 12.9%

**Q.** Which inhibition does the source give for CN(CC(=O)NCc1cccnc1)S(=O)(=O)c1cc(Cl)ccc1Cl here?
**A.** -3.77%

**Q.** Which inhibition does the source give for CC1CC2=C(CC1/C=N/NC(N)=S)C(C)(C)CCC2 (stereo not drawn) here?
**A.** 49.2% (active)

**Q.** Cc1cc(C(F)F)n2nc(C(=O)Nc3ccc(S(=O)(=O)NC45CC6CC(CC(C6)C4)C5)cc3)nc2n1 was tested. Which inhibition did it give?
**A.** 10.3%

**Q.** Which inhibition does the source give for CS(=O)(=O)N1CCc2cc(C(=O)Nc3ccccc3)ccc21 here?
**A.** 6.74%

**Q.** How did the inhibition turn out when O=C(c1ccccc1F)N(Cc1ccccc1)Cc1ccccc1 was run?
**A.** -6.53%

**Q.** Which inhibition does the source give for Cc1cccc2cc3c(N)c(C(=O)N4CCCc5ccccc54)sc3nc12 here?
**A.** 95.8% (active)

**Q.** How did the inhibition turn out when CC(C)NC(=O)C(c1ccc(F)cc1)N(C(=O)CCC(=O)Nc1ccccn1)c1ccccc1F (stereo not drawn) was run?
**A.** 21.5%

**Q.** O=C(CN(C(=O)CNC(=O)c1cccs1)c1cccc(F)c1)NC1CCCCC1 was tested. Which inhibition did it give?
**A.** 15.9%

**Q.** With Clc1ccc(Cn2ncc3c(NCc4cccnc4)ncnc32)cc1 as the molecule, how does the inhibition read?
**A.** -0.393%

**Q.** For O=C(O)C1CCCN(CCC=C(c2ccccc2)c2ccccc2)C1 (stereo not drawn), which inhibition is on record?
**A.** 6.7%

**Q.** O=C1Nc2ccc(Br)cc2/C1=N/N=C/C1=C(N2CCOCC2)C(=C\c2ccccc2)/CC1 was tested. Which inhibition did it give?
**A.** 46.4% (active)

**Q.** Which inhibition does the source give for O=C(Nc1c2c(nn1-c1cccc(Cl)c1)CS(=O)(=O)C2)c1cccs1 here?
**A.** -12.4%

**Q.** With CC(C)(C)c1cc(C(=O)NN)n(Cc2ccc(Cl)cc2Cl)n1 as the molecule, how does the inhibition read?
**A.** -15%

**Q.** With Cc1ccc(NC(=O)C2CC2c2ccccc2)cc1 (stereo not drawn) as the molecule, how does the inhibition read?
**A.** 0.756%

**Q.** With Cc1nc(CN2CCN(C(=O)CCc3nnc(Cc4c[nH]c5ccccc45)o3)CC2)cs1 as the molecule, how does the inhibition read?
**A.** 21.1%

**Q.** COc1cccc(CNC(=O)C(=O)NCCC2CCCCN2S(=O)(=O)c2ccc(C)cc2)c1 (stereo not drawn) was tested. Which inhibition did it give?
**A.** -56.9%

**Q.** For Cc1cccc(NC(=S)Nc2ccc(Cl)c(Cl)c2)c1, which inhibition is on record?
**A.** 9.23%

**Q.** How did the inhibition turn out when CCC1Nc2ncnc(N3CCN(c4ccccc4)CC3)c2N(Cc2ccc(Cl)cc2)C1=O (stereo not drawn) was run?
**A.** 85.9% (active)

**Q.** How did the inhibition turn out when CCCNc1ncnc2sc(C)c(C)c12 was run?
**A.** 19.7%

**Q.** How did the inhibition turn out when O=S(N1CCCCCC1)C12CC3CC(CC(C3)C1)C2 (stereo not drawn) was run?
**A.** -12.7%

**Q.** For O=C(NNc1cc(Cl)ccc1Cl)c1cccnc1Cl, which inhibition is on record?
**A.** -13.7%

**Q.** For CC(Oc1ccc(F)cc1)C(=O)Nc1cc(S(=O)(=O)N2CCOCC2)ccc1N1CCN(C)CC1 (stereo not drawn), which inhibition is on record?
**A.** 11.7%

**Q.** With COc1ccc(CNc2cc(C)cc(C)c2)cc1OC as the molecule, how does the inhibition read?
**A.** -9.47%

**Q.** With N#CCCN(CCC#N)c1nnc(-c2ccccc2)s1 as the molecule, how does the inhibition read?
**A.** 1.67%

**Q.** With CCCc1nc2c(C)cc(-c3nc4ccccc4n3C)cc2n1Cc1ccc(-c2ccccc2C(=O)O)cc1 as the molecule, how does the inhibition read?
**A.** 9.96%

**Q.** Which inhibition does the source give for Cc1ccc(S(=O)(=O)N(Cc2ccc(Cl)cc2)c2ccccc2C(=O)NCc2cccnc2)cc1 here?
**A.** -7.26%

**Q.** NC(=O)NC(=O)C(OC(=O)CCNS(=O)(=O)c1ccccc1)c1ccccc1 (stereo not drawn) was tested. Which inhibition did it give?
**A.** 12.8%

**Q.** With O=C(CSc1nnnn1C1CCCC1)N1CCCCC1 as the molecule, how does the inhibition read?
**A.** -7.07%

**Q.** How did the inhibition turn out when Cc1c(C(=O)N2CCCc3ccccc32)sc2nc(-c3ccccc3)cn12 was run?
**A.** 21%

**Q.** Which inhibition does the source give for COC(=O)c1nc2n(n1)C(c1ccc([N+](=O)[O-])cc1)C(C(=O)Nc1ccc(Cl)cc1)=C(C)N2 (stereo not drawn) here?
**A.** 2.59%

**Q.** How did the inhibition turn out when COc1cccc(NC(=O)C/C(C)=N/NC(=O)C2CCCCC2)c1 was run?
**A.** -8.71%

**Q.** COCC(C)OC(=O)c1c(N)n(CCCN2CCOCC2)c2nc3ccccc3nc12 (stereo not drawn) was tested. Which inhibition did it give?
**A.** 10.9%

**Q.** With O=[N+]([O-])c1c(NCCO)cc(Sc2nc3ccccc3s2)c2nonc12 as the molecule, how does the inhibition read?
**A.** 95.4% (active)

**Q.** Which inhibition does the source give for COc1ccc(C(=O)C[n+]2ccc(N)c(C)c2C)cc1 here?
**A.** 4.36%

**Q.** CC(C)OC(=O)CN1C(=O)C(=O)c2ccccc21 was tested. Which inhibition did it give?
**A.** 103% (active)

**Q.** For COc1ccc(O)c(/C=N/N=C/c2cccc([N+](=O)[O-])c2)c1, which inhibition is on record?
**A.** 15.6%

**Q.** For CCc1nc2cccnc2n1-c1ccc(C(=O)O)cc1, which inhibition is on record?
**A.** 1.09%

**Q.** Which inhibition does the source give for CCCc1nc2oc3c(OCC)ncnc3c2c2c1COC(C)(C)C2 here?
**A.** 1.23%

**Q.** For CC(C)c1ccc(NS(=O)(=O)c2cn(C)c(=O)n(C)c2=O)cc1, which inhibition is on record?
**A.** 7.41%

**Q.** With CC(OC(=O)CN1C(=O)c2ccccc2C1=O)C(=O)c1ccccc1 (stereo not drawn) as the molecule, how does the inhibition read?
**A.** 23%

**Q.** Which inhibition does the source give for Cc1ccc(NC(=S)N(CCCN2CCCC2)Cc2cccn2Cc2ccc(Cl)cc2)cc1 here?
**A.** -11.3%

**Q.** With Cc1ccc(S(=O)(=O)N2CCN(CC(=O)N/N=C/c3cc([N+](=O)[O-])ccc3Cl)CC2)cc1 as the molecule, how does the inhibition read?
**A.** -9.95%

**Q.** CN1/C(=c2/s/c(=C3/C(=O)N(c4ccccc4)NC3=Nc3ccccc3)n(C)c2=O)C(C)(C)c2ccccc21 was tested. Which inhibition did it give?
**A.** 40.6% (active)
